# Screening results: PubChem, National Center for Advancing Translational Sciences (NCATS)
# 12-LOX inh: Primary qHTS assay for inhibitors of human arachidonate 12S-lipoxygenase (ALOX12): Round 2; Polyunsaturated fatty acid lipoxygenase ALOX12 (Homo sapiens), P18054; purified 12hLO, xylenol orange hydroperoxide absorbance; Potency, µM (titrated, usually from 108 µM), for the others: at the top dose activity change, negative = inhibition, hits mostly inhibitors; actives 1.1% (n = 580,000); AID 1671190, 2021; note: potency is the fitted concentration of half-maximal effect
# Target sequence (P18054 whole entry, looked up): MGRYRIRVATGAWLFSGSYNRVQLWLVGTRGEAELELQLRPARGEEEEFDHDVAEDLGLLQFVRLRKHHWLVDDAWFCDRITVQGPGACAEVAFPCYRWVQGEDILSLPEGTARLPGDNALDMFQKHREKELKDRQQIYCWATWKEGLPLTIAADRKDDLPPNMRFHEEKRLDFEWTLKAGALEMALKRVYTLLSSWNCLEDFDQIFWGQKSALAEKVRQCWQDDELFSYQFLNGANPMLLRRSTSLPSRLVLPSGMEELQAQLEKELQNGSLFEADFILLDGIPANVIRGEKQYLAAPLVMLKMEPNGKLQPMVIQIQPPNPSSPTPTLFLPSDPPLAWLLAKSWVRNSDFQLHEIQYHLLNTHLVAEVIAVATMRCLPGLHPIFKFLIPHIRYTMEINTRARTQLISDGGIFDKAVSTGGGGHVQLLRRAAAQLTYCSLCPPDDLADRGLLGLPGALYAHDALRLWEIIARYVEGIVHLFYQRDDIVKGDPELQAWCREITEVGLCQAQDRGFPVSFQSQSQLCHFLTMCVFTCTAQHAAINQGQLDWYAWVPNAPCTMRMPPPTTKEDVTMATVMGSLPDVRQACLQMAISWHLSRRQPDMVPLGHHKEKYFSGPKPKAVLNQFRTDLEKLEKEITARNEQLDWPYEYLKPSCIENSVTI
#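 Purified human 12hLO (150 nM final) in 25 mM Hepes, 0.01% Triton X-100, pH 7.0 was preincubated 15 min at room temperature with compound. Then 40 uM arachidonic acid was added, 30 min. Hydroperoxide was read by Fe-XO absorbance ratio 573/405 nm.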
# HT1080 IDH1KD tx: qHTS for induction of synthetic lethality in tumor cells producing 2HG: qHTS for the HT-1080-IDH1KD cell line; HT-1080 IDH1 knockdown viability, ATP luminescence, 48 h; Potency, µM (titrated, usually from 46.1 µM), for inactives: at the highest dose activity, negative = toxicity, hits mostly cytotoxic; actives 2% (n = 360,000); AID 686971, 2013;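 note: potency is the fitted concentration of half-maximal effect; 0% = DMSO wells and -100% = cell-free medium wells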
#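 Knockdown cells (IDH1KD HT-1080) received compounds 2 h after plating at 750 cells/well and were kept 48 h at 37 °C in 5% FBS RPMI. A CellTiter-Glo luminescence read gave % activity for curve fitting.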
# DT40 TDP1 no CPT: qHTS for Inhibitors of human tyrosyl-DNA phosphodiesterase 1 (TDP1): qHTS in cells in absence of CPT | DT40 Tdp1-/- hTDP1 cells, no CPT, ATP luminescence, 48 h | Potency, µM (titrated, usually from 46.2 µM), inactives show at the top dose activity change, negative = growth inhibition, actives largely listed as inhibitors | actives 15% (n = 420,000) | AID 686978, 2013; note: potency is the fitted concentration of half-maximal effect; nearly all actives have a fitted effect of over 55% in size
#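 Chicken DT40 Tdp1-/- cells complemented with human TDP1, screened without camptothecin (DMSO vehicle only), 400 cells/well. Compounds pin-transferred, cells incubated at 37 °C for at least 48 hr. Growth read as ATP-dependent luminescence (CellTiter-Glo, 30 min at RT).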
# IL1B secr inh: qHTS for Inhibitors of Inflammasome Signaling: IL-1-beta AlphaLISA Primary Screen; THP-1 LPS/ATP IL-1B secretion, AlphaLISA, 16 h; stronger effect = lower value; activity change, % at 57.5 µM; actives 4.7% (n = 360,000); in the data active = activity change below about -50%; inconclusive = mostly about -30% to -49%
#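 THP-1 cells pretreated 1 hr with compounds (up to 57.5 uM final), then stimulated with LPS (250 ng/mL final) plus ATP (1.25 mM final); secreted IL-1B measured by AlphaLISA after 16 hr, decreased signal indicating inhibition.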
# HT1080-NT tox: qHTS for induction of synthetic lethality in tumor cells producing 2HG: qHTS for the HT-1080-NT fibrosarcoma cell line; HT-1080-NT fibrosarcoma viability, CellTiter-Glo ATP luminescence, 48 h; actives 1.6% (n = 360,000); Potency, µM (series often up to 46.1 µM), inactives show at the highest dose activity, negative = less viability, actives largely listed as cytotoxic;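 note: NT is the 2HG producing partner of a matched IDH1 knockdown line; potency is the fitted concentration of half-maximal effect; 0% = DMSO-treated cells and -100% = media-only wells without cells; nearly all actives have a fitted effect of over 55% in size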
#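 Fibrosarcoma NT cells, 750 per well in 5% FBS RPMI, were exposed to compound for 48 hours. Viability: CellTiter-Glo luminescence.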
# TDP1 cell CPT: qHTS for Inhibitors of human tyrosyl-DNA phosphodiesterase 1 (TDP1): qHTS in cells in presence of CPT. actives 12% (n = 420,000). Potency, µM (top dose mostly 46.2 µM), inactives show at the top dose activity change, negative = growth inhibition, hits mostly inhibitors. AID 686979, 2013. chicken DT40 Tdp1-/-;hTDP1 cells + 20 nM CPT, ATP luminescence, 48 h; note: potency is the fitted concentration of half-maximal effect; nearly all actives have a fitted effect of over 55% in size
#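 Cell growth measured by CellTiter-Glo luminescence after a minimum 48 h, 37 C compound exposure with 20 nM CPT in Tdp1-knockout DT40 cells stably expressing hTDP1, seeded 400/well; qHTS titration format.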
# * = called active by the depositor; i = inactive; ? = inconclusive; nt = no result shown; [ ] = dose if it differs, or a comment. The entries come from a sample that favours hits as a whole. Unless noted, calls come from the whole dose curve; as a rule, active = well fitted curve in the direction sought with a large enough effect; inconclusive = small, poorly fitted or top-dose-only effect, or another doubt; inactive = no such curve, though single readings can be large; an effect the other way counts as inactive or inconclusive. Unless noted, % is set by controls: 0 for no effect and ±100 for the full control effect.
SMILES,12-LOX inh,HT1080 IDH1KD tx,DT40 TDP1 no CPT,IL1B secr inh,HT1080-NT tox,TDP1 cell CPT
COC(=O)\C(C(C)=O)=C(/C=C/C=C/C=C/N(C)C)N(C)C,?,6%[9.24 µM],21µM*,10,11%,?
COCCNC(=S)N/N=C(\C)c1ccc(C)c([N+](=O)[O-])c1,?,-2%,1.5µM*,-65*,7%,1.3µM*
COc1ccc(C(=O)NC2CC2)cc1OC1CCN(Cc2ccccc2)CC1,nt,8%,5%,i,1%,3%
CCOc1ccc(OCC(O)CNC2CCN(Cc3ccccc3)CC2)cc1 (stereo not drawn),8%,?,9.2µM*,?,?,5.8µM*
CC1=C(C(=O)OCc2ccccc2)C(c2ccc(N(C)C)cc2)NC(=O)N1 (stereo not drawn),-12%,-8%,-23%,-60*,-19%,-23%
CN(C)c1cccc(-c2nccc3c(=O)cc(N(C)C4CCOCC4)oc23)c1,-17%[176 µM],nt,nt,nt,nt,nt
CCOC(=O)c1c(C)[nH]c(C(=O)COC(=O)c2[nH]c(C)c(C(C)=O)c2C)c1C,-6%,-3%,5.2µM*,25,5%,4.6µM*
O=C(CSc1nc2ccccc2c(=O)n1CCCN1CCOCC1)c1ccc2c(c1)CCCC2,-25%,nt,nt,nt,nt,nt
COc1ccc(C)cc1NS(=O)(=O)c1ccc(NC(=O)CN(c2cc([N+](=O)[O-])ccc2C)S(C)(=O)=O)cc1,-4%,?,15µM*,-23,?,9.2µM*
Cc1ccc(C)n1-c1ccc(-c2ccn[nH]2)cc1,-10%,-14%,?,-70*,-19%,?
CCCCn1nc(C(=O)Nc2cccc(S(=O)(=O)NC3=NCCC3)c2)c2ccccc2c1=O,-5%,nt,nt,nt,nt,nt
Cc1cc(C)nc(SCC(=O)Nc2ccc3c(c2)OCO3)n1,0%,2%,0%,-83*,3%,-14%
Cc1onc(-c2ccccc2Cl)c1C(=O)NNC(=O)c1ccccc1F,-4%,3%,-2%,9,6%,22%
COc1ccc(C2C3(C#N)C(N)=NC(OC)(OC)C23C#N)cc1 (stereo not drawn),-12%,-11%,?,-92*,-1%,-14%
O=C(/C=C/c1ccc2c(c1)OCO2)NCCS(=O)(=O)N1CCN(c2ccc(F)cc2)CC1,-10%,?,-26%,3,-30%,?
CCCCNC(=S)N(C)/N=C/c1ccc(OCC(=O)Nc2ccc(OC)cc2)c(OC)c1,-7%,-35%,?,?,-10%,23µM*
Cc1ccc2nc(C(Cl)(Cl)Cl)nc(N/N=C/c3ccncc3)c2c1,2%,-6%,?,38,-4%,-20%
COc1cc(NC(=O)CSc2nc3nc(C)c(Cc4ccc(C)cc4)c(C)n3n2)cc(OC)c1,?,nt,8.2µM*,nt,nt,?
CC(=O)Oc1cc2c(c(C)c1OC(C)=O)CC=C1[C@]3(C)CC[C@]4(C)CC[C@@](C)(C(=O)O)CC4[C@]3(C)CC[C@]12C (stereo partly drawn),nt,nt,4.6µM*,nt,nt,3.7µM*
COCC(=O)N1N=C(c2cccs2)CC1c1ccc2nccnc2c1 (stereo not drawn),15%,nt,nt,nt,nt,nt
S=c1[nH]nc(-c2n[nH]c3c2CCC3)n1/N=C/C=C/c1ccco1,?,-2%,-25%,12,0%,-10%
CCc1c(C)nc(SCC(=O)c2cccs2)c(C#N)c1C,22%,-25%,?,-99*,-6%,?
COc1ccc(-c2nc3ccc(NC(C)=O)cc3c(=O)n2Cc2cccc(Cl)c2)cc1COc1ccc(NC(C)=O)cc1,nt,-14%,13µM*,nt,-21%,11µM*
Cc1cc(C(=O)N2C[C@@H](CO)[C@H](c3nc(C4CC4)no3)C2)c(C)o1,43%,nt,nt,nt,nt,nt
